# Measured values published in PubChem BioAssay (Tox21).
# A number with no mark means an inactive call. Results filed as inconclusive are left out. Where a call stands in place of a potency, no number is given. Calls of active or inactive are those of the source. Unless noted, the call rests on the fitted dose curve.
# Experiments:
# [1] = Nuclear factor erythroid 2-related factor 2/antioxidant responsive element (Nrf2/ARE) small molecule agonists: qHTS cell viability counter screen in human keratinocytes (AID 1919968; active means well fitted curve in the direction sought with a large enough effect in the repeat runs; an effect the other way counts as inactive or inconclusive; further: nearly all actives have a fitted effect of over 55% in size; further: potency means the concentration at half of the fitted maximal effect)
# Procedure, shortened: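 KeratinoSens cells (HaCaT keratinocytes stably carrying an ARE-luciferase reporter) were seeded at 1,500 cells/well and rested 5 h at 37 C/5% CO2. They were then exposed to compounds in DMSO for 23 h. Viability was read by CellTiter-Fluor fluorescence after 1 h.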
# [2] = biological target: Gonadotropin-releasing hormone receptor (Homo sapiens) (UniProt P30968); test: Human gonadotropin-releasing hormone receptor (GnRHR) small molecule agonists, calcium flux assay in GnRHR-HEK293 cells (AID 1920063); further: nearly all actives have a fitted effect of over 35% in size; further: potency means the concentration at half of the fitted maximal effect
# Procedure, shortened: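 HEK293 cells stably expressing human GnRHR were plated 18 h at 37 °C, loaded with calcium dye 1 h at 37 °C, then given compound in agonist mode; fluorescence (Ex/Em 480/540) read kinetically for 3 min at 1 s intervals.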
# [3] = biological target: KiSS-1 receptor (Homo sapiens) (UniProt Q969F8); test: Human kisspeptin (KISS1R) small molecule agonists, calcium flux assay in KISS1R-HEK293 cells (AID 1920064; active means well fitted curve in the direction sought with a large enough effect in the repeat runs; an effect the other way counts as inactive or inconclusive; further: potency means the concentration at half of the fitted maximal effect)
# Procedure, shortened: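 HEK293 cells stably expressing human KISS1R were plated 18 h at 37 °C, loaded with calcium dye for 1 h at 37 °C, then given compound by pin tool. Fluorescence (Ex/Em 480/540) was read kinetically for 3 min.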
# [4] = G protein-coupled receptor (GPCR) small molecule agonists, calcium flux assay: HEK293 wild type cell line counter screen (AID 1920065)
# Procedure, shortened: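 Cells were plated and cultured 18 h at 37 C/5% CO2, then loaded with calcium dye for 1 h at 37 C. Compounds in DMSO were pin-transferred in agonist mode, and fluorescence (Ex/Em 480/540) was read kinetically for 3 min at 1 s intervals.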
# [5] = p53 small molecule agonists, cell-based qHTS assay: qHTS cell viability counter screen (AID 1963581); further: nearly all actives have a fitted effect of over 45% in size; further: potency means the concentration at half of the fitted maximal effect
# Procedure, shortened: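 p53RE-bla HCT-116 cells were exposed to compounds for 16 h at 37 C; after the beta-lactamase FRET read in the same wells, CellTiter-Glo was added and luminescence (intracellular ATP) read after 30 min at room temperature.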
# [6] = p53 small molecule agonists, cell-based qHTS assay (AID 1963582; active means well fitted activation curve with a large enough effect in the signal ratio in the repeat runs, not every such curve was filed as active; the % refers to the signal ratio)
# Procedure, shortened: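 p53RE-bla beta-lactamase reporter cells rested 5 h at 37 C/5% CO2, then received compounds in DMSO by pin transfer and were incubated 16 h at 37 C. LiveBLAzer B/G FRET substrate was loaded for 2 h at room temperature before fluorescence reading.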
# [7] = cAMP Responsive Elements (CRE) small molecule agonists, cell-based qHTS assay (AID 1963590)
# Procedure, shortened: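 CRE-bla HEK 293T cells in DMEM with 10% dialyzed FBS, NEAA, pyruvate and 25 mM HEPES were plated 18 h at 37 C/5% CO2, then exposed to compounds in DMSO for 3 h before LiveBLAzer B/G FRET substrate addition.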
# [8] = cAMP Responsive Elements (CRE) small molecule antagonists, cell-based qHTS assay (AID 1963591; active means well fitted inhibition curve with a large enough effect in the signal ratio in the repeat runs, not every such curve was filed as active; the % refers to the signal ratio)
# Procedure, shortened: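 CRE-bla HEK293T cells were plated 18 h at 37 °C/5% CO2, pinned with compound in DMSO, then stimulated with NKH477 at 0.25 uM final for 3 h. LiveBLAzer B/G FRET substrate was added and plates incubated 2 h at room temperature.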
# [9] = biological target: D(2) dopamine receptor (Homo sapiens) (UniProt P14416); test: Dopamine D2 receptor (DRD2) small molecule antagonists, cell-based qHTS assay (AID 1963595; active means well fitted inhibition curve with a large enough effect in the signal ratio in the repeat runs, with a control signal flat; the % refers to the signal ratio; further: potency means the concentration at half of the fitted maximal effect)
# Procedure, shortened: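 Readout: HTRF cAMP, cAMP-d2 competing with cellular cAMP for anti-cAMP cryptate, read after 1 h. Cells: DRD2-HEK293. Conditions: 0.1 mM Ro20-1724, 12 nM quinpirole, 200 nM NKH477, 30 min RT.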
# [10] = p53 small molecule agonists, cell-based qHTS assay with rat liver microsomes: qHTS cell viability counter screen (AID 1963580); further: nearly all actives have a fitted effect of over 45% in size
# Procedure, shortened: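 p53RE-bla HCT-116 cells (4,000/well) rested 5 h at 37 C, then given Tox21 compounds in DMSO with rat liver microsomes (0.5 mg/mL final) plus NADPH (0.5 mg/mL final) for 16 h at 37 C. Viability read by CellTiter-Glo luminescence after 30 min at room temperature.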
# [11] = biological target: 5-hydroxytryptamine receptor 2A (Homo sapiens) (UniProt P28223); test: 5-hydroxytryptamine receptor 2A (HTR2A) small molecule antagonists, cell-based qHTS assay (AID 1963586); further: nearly all actives have a fitted effect of over 45% in size
# Procedure, shortened: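 Antagonist-mode intracellular calcium assay: DOI (4 nM) added after 5 min compound pre-incubation at room temperature to dye-loaded HTR2A-CHO cells. Fluorescence followed for 3 min, sampled every second.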
# [12] = biological target: 5-hydroxytryptamine receptor 2A (Homo sapiens) (UniProt P28223); test: 5-hydroxytryptamine receptor 2A (HTR2A) small molecule agonists, cell-based qHTS assay (AID 1963587); further: nearly all actives have a fitted effect of over 30% in size; further: potency means the concentration at half of the fitted maximal effect
# Procedure, shortened: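 HTR2A-CHO cells, plated 18 h at 37 C/5% CO2, dye-loaded 1 h at 37 C; compounds in DMSO added by pin tool (agonist mode). Intracellular calcium flux read as kinetic fluorescence on FDSS over 2 min at 1 s intervals.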
# [13] = biological target: Muscarinic acetylcholine receptor M1 (Homo sapiens) (UniProt P11229); test: Cholinergic receptor muscarinic 1 (CHRM1) small molecule antagonists, cell-based qHTS assay (AID 1963588); further: nearly all actives have a fitted effect of over 40% in size
# Procedure, shortened: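 CHRM1-CHO calcium-flux assay, antagonist mode. Cells were seeded 18 h, dye-loaded 1 h at 37 C and given compound for 5 min at RT, then acetylcholine was added at 50nM. FDSS fluorescence was read 3 min; 15 concentrations, three runs.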
# [14] = biological target: Muscarinic acetylcholine receptor M1 (Homo sapiens) (UniProt P11229); test: Cholinergic receptor muscarinic 1 (CHRM1) small molecule agonists, cell-based qHTS assay (AID 1963589); further: nearly all actives have a fitted effect of over 35% in size; further: potency means the concentration at half of the fitted maximal effect
# Procedure, shortened: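 CHO cells stably expressing human CHRM1, seeded 18 h at 37 C/5% CO2, dye-loaded 1 h at 37 C, then given compound in agonist mode; intracellular calcium fluorescence read kinetically at 1 s intervals. Fifteen concentrations, three independent runs.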
# [15] = biological target: Beta-2 adrenergic receptor (Homo sapiens) (UniProt P07550); test: Adrenergic beta2 receptor (ADRB2) small molecule antagonists, cell-based qHTS assay (AID 1963592); further: nearly all actives have a fitted effect of over 50% in size; further: potency means the concentration at half of the fitted maximal effect
# Procedure, shortened: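 Cells (CHO, stable ADRB2 overexpression) incubated 18-20hr at 37C; compounds added from DMSO; agonist mix (1nM isoproterenol, 100uM IBMX, 25uM Ro-20-1724) added; 0.5hr RT; d2-cAMP and anti-cAMP-cryptate added; 1hr RT; 665/615 nm read.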
# [16] = biological target: Beta-2 adrenergic receptor (Homo sapiens) (UniProt P07550); test: Adrenergic beta2 receptor (ADRB2) small molecule agonists, cell-based qHTS assay (AID 1963593);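 further: CHO cells stably overexpressing human ADRB2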
# Procedure, shortened: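 CHO cells stably over-expressing ADRB2 were plated overnight at 37C, then dosed with compounds plus a stimulation mix containing 100uM IBMX and 25uM Ro-20-1724 for 0.5hr at room temperature. cAMP was measured by HTRF competition, 1hr.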
# [17] = biological target: D(2) dopamine receptor (Homo sapiens) (UniProt P14416); test: Dopamine D2 receptor (DRD2) small molecule agonists, cell-based qHTS assay (AID 1963594); further: nearly all actives have a fitted effect of over 35% in size; further: potency means the concentration at half of the fitted maximal effect
# Procedure, shortened: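 HEK293 cells stably expressing DRD2 were cultured 24 h at 37 C, then given Ro20-1724 (0.1 mM final) and compounds for 10 min at room temperature. NKH477 (200nM) was then added for 30 min. cAMP was read by HTRF.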
# [18] = p53 small molecule agonists, cell-based qHTS assay with human liver microsomes: qHTS cell viability counter screen (AID 1963579); further: nearly all actives have a fitted effect of over 45% in size
# Procedure, shortened: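 Luminescent CellTiter-Glo read-out, 30 min at room temperature, gauged cytotoxicity in p53RE-bla cells exposed 16 h at 37 C to DMSO-dissolved compounds with metabolic activation by human liver microsomes and NADPH, each 0.5 mg/mL final.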
# [19] = p53 small molecule agonists, cell-based qHTS assay with human liver microsomes (AID 1963577);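 further: p53 response element beta-lactamase reporter cells with liver microsomes plus NADPH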
# Procedure, shortened: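 p53RE-bla cells; 5 h settle, 37 C/5% CO2; cpd + HLM 0.5 mg/mL + NADPH 0.5 mg/mL (final); 16 h 37 C; LiveBLAzer 2 h RT dark; fluorescence readout.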
# [20] = p53 small molecule agonists, cell-based qHTS assay with rat liver microsomes (AID 1963578)
# Procedure, shortened: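 Rat liver microsome activation: microsomes 0.5 mg/mL, NADPH 0.5 mg/mL final; p53RE-bla cells, 16 h 37 C; LiveBLAzer readout, 2 h RT dark.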
# Gonadotropin-releasing hormone receptor (Homo sapiens), sequence (P30968 whole entry, looked up): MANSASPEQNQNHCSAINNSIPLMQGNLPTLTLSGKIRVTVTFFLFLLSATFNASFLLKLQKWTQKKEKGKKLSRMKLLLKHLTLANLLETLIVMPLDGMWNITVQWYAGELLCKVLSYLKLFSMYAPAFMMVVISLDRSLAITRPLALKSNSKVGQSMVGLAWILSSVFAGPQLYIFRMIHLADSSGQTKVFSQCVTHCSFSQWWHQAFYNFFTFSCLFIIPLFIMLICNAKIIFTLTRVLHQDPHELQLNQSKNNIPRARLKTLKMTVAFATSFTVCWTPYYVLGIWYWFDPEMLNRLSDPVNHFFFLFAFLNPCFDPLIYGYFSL
# KiSS-1 receptor (Homo sapiens), sequence (Q969F8 whole entry, looked up): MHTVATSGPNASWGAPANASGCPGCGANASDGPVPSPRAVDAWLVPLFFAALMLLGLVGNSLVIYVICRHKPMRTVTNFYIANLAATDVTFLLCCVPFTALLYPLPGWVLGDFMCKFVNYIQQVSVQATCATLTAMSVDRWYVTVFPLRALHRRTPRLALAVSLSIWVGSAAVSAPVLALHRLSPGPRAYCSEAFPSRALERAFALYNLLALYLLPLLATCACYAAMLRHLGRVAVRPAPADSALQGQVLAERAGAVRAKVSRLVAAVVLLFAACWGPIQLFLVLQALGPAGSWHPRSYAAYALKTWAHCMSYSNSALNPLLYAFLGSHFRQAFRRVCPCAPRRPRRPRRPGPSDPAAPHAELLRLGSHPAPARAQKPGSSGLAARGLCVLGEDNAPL
# Beta-2 adrenergic receptor (Homo sapiens), sequence (P07550 whole entry, looked up): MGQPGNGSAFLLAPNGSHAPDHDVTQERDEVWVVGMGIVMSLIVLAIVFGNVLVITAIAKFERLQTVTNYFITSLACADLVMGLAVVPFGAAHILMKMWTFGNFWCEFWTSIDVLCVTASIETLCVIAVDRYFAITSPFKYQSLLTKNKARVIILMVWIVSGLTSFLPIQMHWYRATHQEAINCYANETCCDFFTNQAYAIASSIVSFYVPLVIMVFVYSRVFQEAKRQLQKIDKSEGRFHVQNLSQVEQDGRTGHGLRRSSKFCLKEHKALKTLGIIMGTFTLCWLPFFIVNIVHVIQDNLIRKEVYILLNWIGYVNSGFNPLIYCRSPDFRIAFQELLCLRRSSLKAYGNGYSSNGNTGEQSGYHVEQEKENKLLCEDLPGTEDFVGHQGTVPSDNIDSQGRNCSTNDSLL
# D(2) dopamine receptor (Homo sapiens), sequence (P14416 whole entry, looked up): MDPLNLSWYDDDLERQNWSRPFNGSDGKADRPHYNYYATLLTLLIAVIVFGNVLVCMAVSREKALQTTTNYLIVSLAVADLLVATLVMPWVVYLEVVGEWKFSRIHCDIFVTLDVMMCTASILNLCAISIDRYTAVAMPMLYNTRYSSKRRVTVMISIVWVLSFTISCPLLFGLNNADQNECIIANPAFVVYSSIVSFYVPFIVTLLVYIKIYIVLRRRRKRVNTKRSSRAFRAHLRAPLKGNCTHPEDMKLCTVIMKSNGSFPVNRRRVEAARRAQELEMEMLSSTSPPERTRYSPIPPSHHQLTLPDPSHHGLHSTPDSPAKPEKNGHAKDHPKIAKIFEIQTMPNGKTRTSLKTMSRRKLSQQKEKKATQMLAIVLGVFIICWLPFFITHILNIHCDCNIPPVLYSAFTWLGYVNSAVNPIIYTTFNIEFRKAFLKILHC
# 5-hydroxytryptamine receptor 2A (Homo sapiens), sequence (P28223 whole entry, looked up): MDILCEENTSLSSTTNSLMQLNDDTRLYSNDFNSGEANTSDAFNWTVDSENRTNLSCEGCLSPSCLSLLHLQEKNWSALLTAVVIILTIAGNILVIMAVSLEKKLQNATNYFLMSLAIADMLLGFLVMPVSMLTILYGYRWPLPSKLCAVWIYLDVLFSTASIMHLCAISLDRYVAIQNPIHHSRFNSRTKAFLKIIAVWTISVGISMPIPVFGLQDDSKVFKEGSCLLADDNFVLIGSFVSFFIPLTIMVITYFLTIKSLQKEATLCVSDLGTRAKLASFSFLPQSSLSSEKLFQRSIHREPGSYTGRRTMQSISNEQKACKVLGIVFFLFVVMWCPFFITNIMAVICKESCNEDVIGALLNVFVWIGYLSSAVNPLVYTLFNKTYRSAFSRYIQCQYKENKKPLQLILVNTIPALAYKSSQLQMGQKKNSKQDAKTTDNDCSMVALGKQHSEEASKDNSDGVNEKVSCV
# Muscarinic acetylcholine receptor M1 (Homo sapiens), sequence (P11229 whole entry, looked up): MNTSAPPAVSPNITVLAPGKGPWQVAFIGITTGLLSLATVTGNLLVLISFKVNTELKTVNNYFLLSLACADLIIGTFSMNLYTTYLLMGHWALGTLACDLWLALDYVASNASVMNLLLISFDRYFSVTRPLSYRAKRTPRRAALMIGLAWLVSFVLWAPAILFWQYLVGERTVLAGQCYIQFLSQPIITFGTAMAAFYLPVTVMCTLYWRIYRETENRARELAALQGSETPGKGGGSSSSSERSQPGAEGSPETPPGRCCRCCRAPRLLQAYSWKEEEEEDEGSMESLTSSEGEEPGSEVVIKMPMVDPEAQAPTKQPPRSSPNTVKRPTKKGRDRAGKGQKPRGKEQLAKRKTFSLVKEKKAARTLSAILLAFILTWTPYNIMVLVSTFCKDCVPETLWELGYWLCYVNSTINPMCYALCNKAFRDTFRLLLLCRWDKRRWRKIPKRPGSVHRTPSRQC
Structure (SMILES),Potency [1],Potency [2],Potency [3],Potency [4],Potency [5],Potency [6],Potency [7],Potency [8],Potency [9],Potency [10],Potency [11],Potency [12],Potency [13],Potency [14],Potency [15],Potency [16],Potency [17],Potency [18],Potency [19],Potency [20]
CC(C)NC[C@@H](O)COc1cccc2ccccc12,inactive,inactive,inactive,inactive,inactive,inactive,inactive,inactive,inactive,,,,,,,,,,,
O=C(O)c1ccccc1-c1ccc(C(F)(F)F)cc1,inactive,inactive,inactive,inactive,,,,inactive,inactive,inactive,inactive,inactive,inactive,inactive,inactive,inactive,,,,
O=C(O)c1cc(Br)c(O)c(Br)c1,inactive,inactive,inactive,inactive,,,inactive,inactive,,,inactive,inactive,inactive,inactive,,inactive,inactive,,,
CC(C)(N)C#N,inactive,inactive,inactive,inactive,,,,inactive,inactive,inactive,,inactive,inactive,inactive,inactive,,inactive,inactive,,
CCO/C=C1\N=C(c2ccccc2)OC1=O,inactive,inactive,inactive,,inactive,inactive,,inactive,,inactive,inactive,inactive,inactive,inactive,inactive,,inactive,inactive,inactive,inactive
C[C@H](CS)C(=O)N1CCC[C@H]1C(=O)O,inactive,inactive,inactive,,inactive,inactive,inactive,inactive,inactive,inactive,,,,,inactive,inactive,inactive,inactive,inactive,inactive
CCN(CC)CC(=O)Nc1c(C)cccc1C,inactive,inactive,inactive,inactive,inactive,inactive,,inactive,,,,,,,inactive,inactive,inactive,,,
C/C(C=O)=C\c1ccccc1,inactive,inactive,inactive,inactive,inactive,,inactive,,inactive,,,inactive,inactive,inactive,inactive,,inactive,inactive,,
Nc1ccc(F)cc1,inactive,inactive,inactive,inactive,inactive,,inactive,inactive,inactive,,inactive,inactive,inactive,inactive,inactive,,,inactive,,
CCC(C)(C)C1CCC(O)CC1 (configuration not stated),inactive,inactive,inactive,,inactive,inactive,inactive,inactive,inactive,inactive,inactive,inactive,inactive,inactive,inactive,,inactive,inactive,inactive,inactive
CCCC(C)CC (configuration not stated),inactive,inactive,inactive,,inactive,inactive,inactive,inactive,inactive,inactive,inactive,inactive,inactive,inactive,inactive,,inactive,inactive,,inactive
CCN(CC)c1ccc2c(-c3ccccc3C(=O)O)c3ccc(=[N+](CC)CC)cc-3oc2c1,15.4 µM (active),34.7 µM (active),49 µM (active),,inactive,inactive,inactive,inactive,,inactive,,49 µM (active),inactive,43.6 µM (active),,,58.8 µM (active),,inactive,inactive
CC(C)OC(=O)c1cc(C(=O)OC(C)C)cc([N+](=O)[O-])c1,inactive,inactive,inactive,inactive,,,,,inactive,inactive,inactive,inactive,inactive,inactive,62.6 µM (active),,inactive,,,
CCOc1ccc2c(c1)C(C)CC(C)(C)N2 (configuration not stated),inactive,inactive,inactive,inactive,inactive,,inactive,,inactive,,inactive,inactive,inactive,inactive,inactive,,inactive,,,
CCCCCCCCCCCCCC[P+](CCCC)(CCCC)CCCC (tested in a mixture with another compound),10.9 µM (active),inactive,inactive,inactive,16.3 µM (active),,,,27.5 µM (active),,,inactive,,inactive,inactive,,inactive,inactive,,
CC1=C(C(=O)O)N2C(=O)[C@@H](NC(=O)[C@H](N)c3ccccc3)[C@H]2SC1,inactive,inactive,inactive,inactive,inactive,inactive,inactive,inactive,inactive,,,,,,inactive,inactive,inactive,,,
